PubChem BioAssay (NCI)
This is part of a sample that, as a whole, favours compounds with a hit. Of some 79,000 tested, about 15% had one in any assay. Values without a mark were called inactive. Calls of active or inactive are those of the source. No stated cut-off is given here; in the data, active means growth inhibition above about 70%; inactive means the rest.

Experiment: NCI Yeast Anticancer Drug Screen. Data for the rad14 strain (AID 159);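 further: 0% = growth of vehicle-treated control cultures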
Settings: S. cerevisiae rad14 strain growth inhibition, hits give high values
Experimental: Growth inhibition of yeast strains with defined genetic alterations is measured as a screen for potential anti-cancer activity. Selected strains with alterations in DNA damage repair or cell cycle control were exposed to compounds and growth inhibition was measured relative to vehicle treated controls. The strain used in this assay is rad14

Structure (SMILES)	growth inhibition (at 1.2 µM) [%]	growth inhibition (at 3.7 µM) [%]	growth inhibition (at 11.0 µM) [%]	growth inhibition (at 33.0 µM)	growth inhibition (at 100.0 µM)
Oc1ccc2ccccc2c1CCc1c(O)ccc2ccccc12	3	8	28	89% (active)	85% (active)
O=Cc1ccc2c(c1)C(=O)c1ccccc1C2=O	0	-3	10	23%	37%
CC(C)(C)c1ccc(NS(=O)(=O)c2ccc(N)cc2)cc1	1	-1	1	2%	40%
O=[N+]([O-])c1cc[n+]([O-])cc1	-2	1	-1	19%	99% (active)
O=C(c1ccc([N+](=O)[O-])cc1)C1N=NCC1c1ccccc1 (stereo not given)	1	2	6	13%	51%
O=C(NCCCNCCN1C(=O)c2cccc3cc([N+](=O)[O-])cc(c23)C1=O)c1cc(-c2ccccc2)nc2ccccc12	-1	-1	4	21%	99% (active)
Cc1ccc(S/C(=C\C(=O)O)c2ccccc2)cc1	-1	3	7	17%	34%
COC(=O)C1(C)CCc2c(ccc3ccccc23)C1=O (stereo not given)	-1	4	12	14%	19%
